The values below come from PubChem BioAssay (NCATS).

Results filed as inconclusive are left out. Entries that show only a call come without a potency. Activity calls are given as the source filed them. The call rests on the fitted dose curve; in most records, active means well fitted inhibition curve with a large enough effect; inconclusive means small, poorly fitted or top-dose-only effect; inactive means flat fitted curve, though single readings scatter.
Potency means the concentration at half of the fitted maximal effect.

In the experiment the test system is PC49. As to the kind of experiment: qHTS profiling for inhibitors of Plasmodium falciparum proliferation (AID 504749). Further: nearly all actives have a fitted effect of over 60% in size. The conditions noted are these: P. falciparum in erythrocytes, SYBR Green DNA, 72 h; series mostly up to 28.7 µM. The method in brief: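 P. falciparum-infected erythrocytes (0.3% parasitemia, 2.5% hematocrit final) were exposed to compounds for 72 h at 37 C in 5% CO2, then lysed with SYBR Green buffer overnight at room temperature; parasite DNA fluorescence was normalized to artemisinin and DMSO controls.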
Consider `CCCCCCCCCCCCCCNCCO`, for which the Potency result was “inactive”. For `CCCCc1nc(Cl)c(CO)n1Cc1ccc(-c2ccccc2-c2nn[nH]n2)cc1` the value was “inactive”; for `C=CCc1ccc(O)c(OC)c1`, “inactive”. With `CCN(CC)CCOC(=O)C(c1ccccc1)C1CCCCC1` (centres undefined) the entry was “inactive”; with `CN(C(=O)CN(CCO)CC(=O)N(C)C(C)(C)Cc1ccccc1)C(C)(C)Cc1ccccc1`, “inactive”; with `O=C1OC(c2ccc(O)cc2)(c2ccc(O)cc2)c2ccccc21`, “inactive”. For `C#C[C@]1(O)CC[C@H]2[C@@H]3CCc4cc(OC5CCCC5)ccc4[C@H]3CC[C@@]21C` the value was “inactive”; for `O=S1(=O)c2cccc3cccc(c23)N1CCCN1CCN(c2ccc(F)cc2)CC1`, “inactive”. `CN1CCC(=C2c3ccccc3Sc3ccccc32)CC1`: the Potency result was “inactive”. Regarding `C[C@@H](CN(C)C)CN1c2ccccc2Sc2ccccc21`, the Potency result was “inactive”.

In the case of `CC(C)=CCC1C(=O)N(c2ccccc2)N(c2ccccc2)C1=O`, the Potency entry was “inactive”. For `CCCCCCCCCCCCCCCC[N+](C)(C)CCN(Cc1ccc(OC)cc1)c1ncccn1` the value was “inactive”. For `O=C(N/N=C/c1ccccc1O)c1ccncc1` the value was “inactive”; for `CN1C2CCC1CC(OC(=O)c1c[nH]c3ccccc13)C2` (centres undefined), “inactive”; for `Cc1cccc(C)c1NC(=O)CN1CCN(CCCC(c2ccc(F)cc2)c2ccc(F)cc2)CC1`, “inactive”.

Regarding `CC/C(=C(/CC)c1ccc(O)cc1)c1ccc(O)cc1`, the Potency result was “inactive”. With `CC[N+](CC)(CCNC(=O)C(=O)NCC[N+](CC)(CC)Cc1ccccc1Cl)Cc1ccccc1Cl` the figure was 5.01 µM (active).

For `O=C(CCN1CCC(c2ccccc2)C1)c1ccc2c(c1)OCCO2` (centres undefined), the Potency result is “inactive”.

`Cc1ccc(O)c2ncccc12`: the Potency entry is “inactive”. With `Oc1c(I)cc(I)c2cccnc12` the entry was “inactive”; with `CCOC(=O)/C=C(C)/C=C/C=C(C)/C=C/c1c(C)cc(OC)c(C)c1C`, “inactive”. As for `CCN(CCCc1ccccc1)CCCc1ccccc1`, the Potency result was “inactive”. Regarding `C[C@@H]1C[C@H]2[C@@H]3CCC4=CC(=O)C=C[C@]4(C)[C@@]3(F)[C@@H](O)C[C@]2(C)[C@H]1C(=O)CO`, the Potency result was “inactive”. For `CC(=O)c1ccc2c(c1)N(CCCN1CCC(CCO)CC1)c1ccccc1S2` the value was “inactive”. For `Oc1c(I)cc(Cl)c2cccnc12` the value was “inactive”; for `OCc1ccccc1O`, “inactive”; for `CC(=O)Nc1c(I)cc(I)c(C(=O)O)c1I`, “inactive”. With `COc1cc2c(cc1OC)C(C(C(=O)N(CCc1ccc(OC)c(OC)c1OC)CCc1ccc(OC)c(OC)c1OC)c1ccccc1)=NCC2` (centres undefined) the figure was 1 µM (active).

As for `O=C1[C@H]2CCCC[C@H]2C(=O)N1CCCCN1CCN(c2nsc3ccccc23)CC1`, the Potency entry is “inactive”.
